Data published in PubChem BioAssay (EPA / NIEHS).
Records with an inconclusive call do not appear. Calls of active or inactive are those of the source. The calls were made as follows: active = hit-call score of the fitted dose curve at least 0.9, where 1 is the maximum; inconclusive = response in the unintended direction; inactive = score below 0.9.

What follows are compounds tested against Androgen receptor (Homo sapiens) (UniProt P10275) (assay: ATG_AR_TRANS: Attagene TRANS-FACTORIAL HepG2 Assay for human Androgen Receptor (AR) (AID 2282973)). Settings: HepG2 Attagene TRANS-FACTORIAL AR reporter transcription.
Chain of Androgen receptor (Homo sapiens) (P10275 whole entry, looked up): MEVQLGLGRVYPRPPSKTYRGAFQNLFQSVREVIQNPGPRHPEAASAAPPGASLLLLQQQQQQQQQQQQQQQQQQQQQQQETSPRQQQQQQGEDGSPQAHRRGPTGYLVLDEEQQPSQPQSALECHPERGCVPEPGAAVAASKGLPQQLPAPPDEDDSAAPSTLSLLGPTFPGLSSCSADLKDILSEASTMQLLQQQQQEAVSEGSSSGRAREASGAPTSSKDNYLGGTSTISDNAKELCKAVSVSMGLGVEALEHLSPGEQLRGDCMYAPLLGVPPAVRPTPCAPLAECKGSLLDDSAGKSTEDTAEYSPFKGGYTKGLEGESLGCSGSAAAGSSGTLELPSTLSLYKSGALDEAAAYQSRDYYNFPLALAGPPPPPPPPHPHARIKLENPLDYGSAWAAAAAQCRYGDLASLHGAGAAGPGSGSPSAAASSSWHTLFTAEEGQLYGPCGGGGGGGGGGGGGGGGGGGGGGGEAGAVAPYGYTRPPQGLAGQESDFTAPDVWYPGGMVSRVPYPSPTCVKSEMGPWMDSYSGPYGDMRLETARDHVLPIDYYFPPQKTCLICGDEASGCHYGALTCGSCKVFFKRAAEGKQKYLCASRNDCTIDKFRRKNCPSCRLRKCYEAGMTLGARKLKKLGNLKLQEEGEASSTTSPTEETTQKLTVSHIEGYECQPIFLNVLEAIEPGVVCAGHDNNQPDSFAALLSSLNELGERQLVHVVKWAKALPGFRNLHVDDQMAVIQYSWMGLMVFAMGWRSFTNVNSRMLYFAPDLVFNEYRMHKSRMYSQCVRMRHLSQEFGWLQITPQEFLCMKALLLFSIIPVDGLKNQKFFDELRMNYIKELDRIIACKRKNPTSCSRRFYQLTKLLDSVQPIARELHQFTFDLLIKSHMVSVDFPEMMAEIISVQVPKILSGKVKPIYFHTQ
Experimental: ATG_TRANS is a cell-based, multiplexed-readout assay that uses HepG2, a human liver cell line, with measurements taken at 24 hours after chemical dosing in a 24-well plate.ATG_AR_TRANS is one of 30 assay component(s) measured or calculated from the ATG_TRANS assay. It is designed to make measurements of mRNA induction, a form of inducible reporter, as detected with fluorescence intensity signals by Reverse transcription polymerase chain reaction (RT-PCR) and Capillary electrophoresis technology.Data from the assay component ATG_AR_TRANS was analyzed into 1 assay endpoint. This assay endpoint, ATG_AR_TRANS, was analyzed in the positive analysis fitting direction relative to DMSO as the negative control and baseline of activity. Using a type of inducible reporter, measures of mRNA for gain-of-signal activity can be used to understand the reporter gene at the transcription factor-level as they relate to the gene AR. Furthermore, this assay endpoint can be referred to as a primary readout, because this assay has produced multiple assay endpoints where this one serves a reporter gene function. To generalize the intended target to other relatable targets, this assay endpoint is annotated to the nuclear receptor intended target family, where the subfamily is steroidal.
Human liver HepG2 cells are transiently transfected with multiple reporter transcription units (MRTUs) in 6-well plates using FuGene 6 reagent (Roche; 3 ml FuGene/1 mg DNA). The MRTU constructs are regulated by a cis-regulating element (promoter). […] A major difference between the CIS and TRANS system is that in CIS activities of endogenous TFs are measured, whereas the TRANS assay evaluates changes in activities of exogenous, chimeric NR-Gal4 proteins. […] At the end of 24 hour incubation, total RNA was isolated using TriZol reagent (Invitrogen). The isolated RNA is then reverse-transcribed using oligo(dT) primer and Mo-MLV reverse transcriptase (Invitrogen) with DNAse I (Ambion) treatment for 30 min. The one-tenth of the produced cDNA was amplified by PCR using Taq DNA polymerase (Invitrogen) and two reporter sequence-specific primers. The PCR products were fluorescently labeled by primer extension with 6-arboxyfluorescein (6-FAM) 5'-labeled reporter sequence-specific primer (2 min at 95 C, 20 s at 68 C and 10 min at 72 C) and these products were digested with 5U of HpaI (New England Biolabs) for 2h at 37 C. The fragments were purified using Qiaquick PCR columns (Qiagen), analyzed on an ABI 3130xL genetic analyzer (Applied Biosystems) with peak positions identified by using a set of X-rhodamine (ROX)-labeled MapMarker1000 molecular weight standards (BioVentures). The raw capillary electrophoresis data was processed using Attagraph software (Attagene).

Structure (SMILES) | outcome
CCCCCCCCCCOC(=O)c1ccccc1C(=O)OCCCCCCCC | inactive
CSc1ccc(Oc2ccc(S(N)(=O)=O)cc2CN(C)C)cc1C | inactive
ON(Cc1ccccc1)Cc1ccccc1 | inactive
FC(F)=C(F)C(F)(F)C(F)(F)C(F)(F)C(F)F | inactive
Cc1cc(C)c(S(=O)(=O)O)cc1N=Nc1cc(S(=O)(=O)O)c2ccccc2c1O | inactive
CCCC/C=C/C=C\C=O | inactive
OCCCC(F)(F)C(F)(F)C(F)(F)C(F)(F)C(F)(F)C(F)(F)C(F)(F)C(F)(F)F | inactive
Clc1ccc2c(Cl)ccnc2c1 | inactive
Cc1cc(C(=C2C=CC(=Nc3ccc(S(=O)(=O)O)cc3)C=C2)c2ccc(Nc3ccc(S(=O)(=O)O)cc3)cc2)cc(S(=O)(=O)O)c1N | inactive
CCN(CC)c1ccc(N=Nc2ccccc2)cc1 | inactive
[Co] | inactive
CC(=O)OC1CCCCC1 | inactive
O=C1CCCCC1 | inactive
COC(F)(C(F)F)C(F)(F)F (stereo not given) | inactive
O=C1OCc2ccccc21 | inactive
O=C(O)C(F)(F)C(F)(F)OC(F)(F)F | inactive
CCC(=O)OC/C=C(\C)CCC=C(C)C | inactive
FC(F)(F)C(F)(F)C(F)(F)CC1CO1 (stereo not given) | inactive
CC1=Nc2ccc3ccccc3c2C1(C)C | inactive
CCOC(=O)C1=NN(c2ccc(Cl)cc2Cl)C(C)(C(=O)OCC)C1 (stereo not given) | inactive

Structure (SMILES) | outcome
CN(C)c1ccc(N=NS(=O)(=O)O)cc1 | inactive
CN(C)CCOC(c1ccccc1)c1ccccc1 | inactive
OCC1CCC(CO)CC1 (stereo not given) | inactive
CCCCC1CCC(O)CC1 (stereo not given) | inactive
O=C(O)C(F)(F)C(F)(F)C(F)(F)OC(F)(C(F)(F)F)C(F)(F)F | inactive
O=C1C=CC(=O)N1c1ccccc1 | inactive
FC(F)(F)C(F)(F)C(F)(F)C(F)(F)C(F)(F)C(F)(F)C(F)(F)C(F)(F)CCS | inactive
Cc1ccc(S(=O)(=O)Oc2ccc(N=Nc3ccc(-c4ccc(N=Nc5c(O)ccc6cc(S(=O)(=O)O)cc(S(=O)(=O)O)c56)c(C)c4)cc3C)cc2)cc1 | inactive
NNC(=O)c1cccc(C(=O)NN)c1 | inactive
Nc1cccc2c(N)cccc12 | inactive
C=CC(=O)OCCCCCCOC(=O)C=C | inactive
C=CC(=O)OCCCCCCCC(C)C | inactive
COCCOCCC[Si](C)(O[Si](C)(C)C)O[Si](C)(C)C | inactive
C=C(Cl)Cl | inactive
N#Cc1cc(I)c(O)c(I)c1 | inactive
CN(C)Cc1ccccc1O | inactive
O=c1cccc[nH]1 | inactive
Nc1c(Cl)cc(Cl)cc1[N+](=O)[O-] | inactive
c1ccc2[nH]ccc2c1 | inactive
FC(OC(F)(F)C(F)(F)C(F)(F)F)C(F)(F)F (stereo not given) | inactive
